Several values for one entry are separate records, joined by “and”; a condition that tells them apart may be missing. Equal values may be shown once. About 6,200 (11%) of roughly 59,000 compounds were called active. Not shown: some 9% with an inconclusive outcome. Cut-off read from the data, not from the text of the source: active = max dye-equivalent concentration above about 10 nM; inconclusive = mostly about 1.1 nM to 9.6 nM; inactive = weaker than that. For the sample, actives were picked, then their nearest neighbours and some compounds at random.
Assay: qHTS Assay for Spectroscopic Profiling in 4-MU Spectral Region
Settings: compound autofluorescence, 340/450 nm, 4-MU equivalents; hits give high values
How it was run: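 Intrinsic fluorescence at 340/450 nm (ex/em) was read after 15 min at room temperature in pH 8.0, 100 mM Tris. Each compound concentration expressed as 4-MU-equivalent concentration from a six-point 4-MU standard series on each plate.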

Max dye-equivalent concentration, active:
COc1c(F)c(F)c(-c2csc(N)n2)c(F)c1F 1.5e-08 M
COc1c(C)c2c(c(O)c1C/C=C(\C)CCC(=O)O)C(=O)OC2 7e-08 M and 1.5e-08 M
c1ccc(-c2cn3cccnc3n2)cc1 5.1e-06 M
O=C(CC1N=C2c3ccccc3N=C(SCc3ccccc3Cl)N2C1=O)NCc1ccco1 (configuration not stated) 1.8e-08 M
CC(NC(=O)CSc1nc2c(cc1C#N)CN(C)CC2)c1ccccc1 (configuration not stated) 2.2e-08 M
COc1cc(C2C(C#N)=C(C)NC3=C2C(=O)CC(C)(C)C3)ccc1O (configuration not stated) 1.3e-08 M
CCOC(=O)CCc1c(C)c(C#N)c2[nH]c3ccccc3n2c1=O 5.3e-06 M
NC(=O)CSC1=Nc2ccccc2C2=NC(CCC(=O)NCc3ccc(F)cc3)C(=O)N12 (configuration not stated) 4.6e-07 M
COc1ccc(OC)c(S(=O)(=O)Nc2ccccc2F)c1 6.6e-08 M
CC(=O)Nc1ccc(-c2cn3cccnc3n2)cc1 6.1e-06 M
C=CCn1c2ccccc2c2nnc(SC(CC)C(=O)Nc3nc(C)c(C(=O)OCC)s3)nc21 (configuration not stated) 4.6e-08 M

Max dye-equivalent concentration, inactive:
NC(=S)c1ccc(C(N)=S)o1
Clc1ccc(C(c2ccc(Cl)cc2)n2cc[n+](C[C@@H](OCc3ccc(Cl)cc3Cl)c3ccc(Cl)cc3Cl)c2)cc1
CCCC(CCC(=O)OC)(C(=O)OCC)c1csc(N)n1 (configuration not stated)
COc1ccc(-c2cn3ccsc3n2)cc1
O=C(NCc1ccccn1)Nc1ccc(F)cc1
CCn1c(NCCc2ccc(OC)c(OC)c2)nc2c1c(=O)n(C)c(=O)n2C
CCCOc1cccc(C(=O)Nc2nnn(CCC)n2)c1
CCOC(=O)C1C(=O)OC2(CCCC2)C1C(=O)OCC (configuration not stated)
O=C(c1cc(C(F)(F)F)cc(C(F)(F)F)c1)N1CCC2(CC1)CN(c1ccncc1)C2
COC(=O)c1ccc(C2NC(=O)NC(C)=C2C(=O)N(C)C)cc1 (configuration not stated)
CC(C)(CSc1nncn1/N=C/c1ccco1)NS(=O)(=O)c1ccc(Cl)cc1
Cc1ccc(C(CC(=O)O)Nc2nc(N3CCCCC3)nc(N3CCCCC3)n2)cc1 (configuration not stated)
O=C(CCS(=O)(=O)Cc1ccccc1F)NCCCN1CCCCC1
COc1ccc2[nH]c3cc4c(=O)c5cc(OC)ccc5[nH]c4cc3c(=O)c2c1
O=C(O)CSCNC(=O)CC12CC3CC(CC(C3)C1)C2
CCCC[C@H]1C(=O)N(c2ccccc2)N(c2ccc(O)cc2)C1=O
CCOc1ccc(-n2c(SC(C)C(=O)OC)nc3c(c2=O)SCC3)cc1 (configuration not stated)
CCC(C)(C)n1nnnc1C(c1cccs1)N1CCN(Cc2ccccc2)CC1 (configuration not stated)
COc1ccc(OC)c(C2N(c3ccccn3)C(=O)C3CCCN32)c1 (configuration not stated)
COc1ccc(O)c(C(=O)c2cnc3onc(C(C)C)c3c2)c1
COCCn1nnnc1C(c1ccccc1Cl)N1CCN(c2ccccc2OC)CC1 (configuration not stated)
CCOc1ccc(Nc2oc(Cc3ccccc3)nc2C#N)cc1
O=C(Nc1ccon1)c1sc2ccccc2c1Cl
COc1ccc(-n2c(=O)c(-c3cn(C)c4ccccc34)nc3cnc(OC)nc32)cc1
Cc1cc(C(=O)Nc2c(C)n(C)n(-c3ccccc3)c2=O)cs1
CC1(C)C(=O)C2(CCCCC2)C(=O)OC1c1cccs1 (configuration not stated)
CSc1sc(C)cc1C1C(C#N)=C(N)N(c2cccnc2)C2=C1C(=O)CCC2 (configuration not stated)
CC(=O)N1CCN(CCN=CC2=C(O)CC(C)(C)CC2=O)CC1
O=C(OC(C(=O)NC1CCCC1)c1ccc(F)cc1)c1ccno1 (configuration not stated)
CC1(C)SC2c3ccccc3C(=O)N2[C@@H]1C(=O)NCc1ccco1 (some centres not stated)
COc1ccccc1C(=O)NCCn1cc(SCC(=O)NCc2ccco2)c2ccccc21
c1ccc(CCN2CN=C(Nc3nc4ccccc4o3)NC2)cc1
CC1(N2CCOCC2)CC2(O)C(=[N+]1[O-])CCc1nonc12 (configuration not stated)
Cn1c(SCC(=O)OC2CCCCC2)nnc1-c1ccc(S(=O)(=O)N2CCCC2)cc1
Fc1ccc2nc(N3CCCCC3)sc2c1
Cc1cc(NC(=O)c2cnn3cccnc23)n(-c2ccccc2)n1
COc1ccc2c(c1OC)C(=O)OC2c1c(O)nc(SC)n(-c2ccccc2)c1=O (configuration not stated)
Cc1ccccc1NC(=O)c1cc(S(=O)(=O)N2CCOCC2)cs1
N#Cc1ccc(CN2CCCC3(CCN(C(=O)c4ccco4)CC3)C2)cc1
CC(=O)c1cc2c(cc1N)OCO2
Cc1cnc(CNc2nc(-c3cccnc3)nc3ccccc23)cn1
